Most compounds without a hit are left out; they make up all but 15% or so of the library.
SARS PLpro yeast: inhibitors of SARS-CoV papain-like protease in yeast; S. cerevisiae expressing SARS-CoV PLpro, growth rescue; Potency, µM (top dose mostly 32.9 µM), without a hit: at the top dose activity, positive = growth rescue, hits mostly activators; 330,000 compounds, 0.19% hits; AID 485353; calls by dose curve; also: potency is read from the fitted curve at half-maximal effect; 0% is about no effect; nearly all actives have a fitted effect of over 55% in size
HCMV inh: human cytomegalovirus inhibition. HFF cells, HCMV-luciferase reporter, 72 h; stronger effect = lower value. activity change, negative = inhibition, % at 57.5 µM. 410,000 compounds, 4.5% hits. AID 1259415; in the data active = activity change below about -60%; inconclusive = no clear call, values can overlap the other calls; inactive = above about -39%; also: % is scaled to controls: 0 for no effect and ±100 for the full control effect
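Two-dose cell screen: HFF monolayers treated with compounds and infected with luciferase-expressing HCMV at 1 PFU/cell, 72 h at 37C, then lysed for luciferase measurement.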
HCV inh: inhibitors of hepatitis C virus infection. Huh7.5.1 HCVcc-Cre infection, luciferase reporter, 44 h. Potency, µM (doses to about 41.8 µM), without a hit: at the top dose activity change, negative = inhibition, most hits filed as inhibitors. 340,000 compounds, 3.4% hits. AID 651820; also: potency is read from the fitted curve at half-maximal effect; % is scaled to controls: 0 for no effect and ±100 for the full control effect
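Whole-lifecycle infectious HCVcc-Cre system; cells 1,000/well, compound then virus (~0.5 moi) added 4 h after plating, 44 h culture. Luciferase read 15 sec following 15 min substrate incubation, room temp.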
Pf growth 48h: P. falciparum growth inhibition at 48 hours (one generation); P. falciparum luciferase growth in erythrocytes, 48 h; Potency, µM (doses to about 28.7 µM), for inactives: at the highest dose activity change, negative = inhibition, usual class: inhibitors; 310,000 compounds, 5.9% hits; AID 504832; also: potency is read from the fitted curve at half-maximal effect; % is scaled to controls: 0 for no effect and ±100 for the full control effect
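Parasite viability was followed by luminescence of a genomically integrated firefly luciferase. Cultures held 0.1% parasitemia at 2% hematocrit (final), incubated under 5% CO2 at 37 C.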
Pf growth 96h: P. falciparum growth inhibition at 96 hours. P. falciparum luciferase reporter growth, 96 h. Potency, µM (doses to about 28.7 µM), for inactives: at the highest dose activity change, negative = inhibition, actives largely listed as inhibitors. 320,000 compounds, 6.9% hits. AID 504834; also: potency is read from the fitted curve at half-maximal effect; % is scaled to controls: 0 for no effect and ±100 for the full control effect
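Compounds incubated with erythrocytes infected by luciferase-expressing P. falciparum (2% hematocrit, 0.05% parasitemia final) for 96 hours, 37 C in 5% CO2. Growth inhibition scored as decreased luciferase luminescence.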
Sm TGR inh: inhibitors of Schistosoma mansoni thioredoxin glutathione reductase; purified TGR, DTNB reduction, TNB absorbance 405 nm; Potency, µM (highest dose often 114 µM), for the others: at the highest dose activity change, negative = inhibition, most hits filed as inhibitors; 360,000 compounds, 3% hits; also: potency is read from the fitted curve at half-maximal effect; % is scaled to controls: 0 for no effect and ±100 for the full control effect; nearly all actives have a fitted effect of over 60% in size
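TGR 20 nM + NADPH 100 uM (dispensed conc.), cpd preinc 15 min RT; start with NADPH (500 uM addition) then DTNB (15 mM addition). Kinetic TNB absorbance, 405 nm filter. Four-parameter Hill fit across titration.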
* = called active by the depositor; u = inconclusive; x = no result shown; [ ] = dose if it differs, or a comment. Unless noted, calls follow the shape of the dose curve; as a rule, active = well fitted curve in the direction sought with a large enough effect; inconclusive = small, poorly fitted or top-dose-only effect, or another doubt; inactive = no such curve, though single readings can be large; an effect the other way counts as inactive or inconclusive.

SMILES	SARS PLpro yeast	HCMV inh	HCV inh	Pf growth 48h	Pf growth 96h	Sm TGR inh
CCN(Cc1nc(-c2ccc(OC)cc2)oc1C)S(=O)(=O)c1ccc(C)cc1	x	-17	x	x	x	1%
Cc1ccc(C2/C(=C(/O)c3cnn(-c4ccccc4)c3C)C(=O)C(=O)N2CCCN2CCOCC2)o1 (stereo unspecified)	-1%	x	x	111%	244%	10µM*
Cc1ccc(/C=C/C(=O)c2cc(Br)ccc2OC(=O)c2ccco2)cc1	-8%	u	u	13µM*	u	0%
COc1ccc(NC(=O)c2ccc(CNc3c(NC4CCCCC4)c(=O)c3=O)cc2)cc1OC	2%	-20	-10%	x	15µM*	-1%
CNC(=S)N1CCc2cc(OC)c(OC)cc2C1COc1ccc(F)cc1 (stereo unspecified)	0%	38	-7%	u	-39%	6%
COc1ccc2cc(C(N)=O)c(=Nc3ccc(C)cc3)oc2c1	4%	-83*	-23%	u	90%	7%
Cc1nnc(NC(=O)c2nc(S(=O)(=O)Cc3ccccc3)ncc2Cl)s1	4%	-110*	10µM*	1%	-10%	22µM*
Clc1ccccc1NCSC1=NCCS1	x	15	2%	x	x	x
CCOc1ccc(CC(=O)Nc2c(C(N)=O)oc3ccccc23)cc1OCC	7%	25	-4%	u	12µM*	1%
Cc1ccccc1N1CC(C(=O)O)CC1=O (stereo unspecified)	0%	-85*	u	-15%	u	0%
CCC1=C(OC(=O)N(CC)CC)N2C(=O)OC(=NCC(=O)OC)[C@]2(Cc2ccccc2)[C@H]2C1=CC[C@H]1C(=O)N(c3ccccc3)C(=O)[C@H]12	1%	-9	21%[8.37 µM]	6.6µM*	9.3µM*	u
Cc1c[n+]([O-])cc(C)c1[N+](=O)[O-]	x	-27	8%	x	x	x
O=C(N[C@H](Cc1ccccc1)C(O)c1nc2ccccc2[nH]1)c1cccc2ccccc12 (stereo partly specified)	x	-12	x	x	x	x
CC(C)(C)CC(=O)Nc1nnc(SCC(=O)N2CCCCC2)s1	1%	15	3%	-15%	-14%	16%
Fc1ccc(C(NCCc2ccc(Cl)cc2)c2nnc(-c3ccccc3Cl)o2)cc1 (stereo unspecified)	x	12	x	x	x	-2%
CCOc1ccc(CCN2C(=S)N([C@@H](Cc3ccc(O)cc3)CN3CCC[C@@H]3CN3C(=S)NC[C@@H]3CC(C)C)C[C@@H]2Cc2ccc(O)cc2)cc1	x	-63*	x	x	x	x
O=c1[nH]c(=O)n(Cc2ccccc2)c2c1CCC2	-16%	2	6%	1%	x	-1%
Cc1cccc(N(C(=O)Cn2nnc3ccccc32)C(C(=O)NC(C)(C)C)c2ccsc2)c1 (stereo unspecified)	6%	u	5%	10µM*	3.3µM*	-25%
C=CCNC(=O)C1CC2Cn3c(nc4ccccc43)C2N1C (stereo unspecified)	1%	24	49%	-2%	17%	u
C=CCn1c(SCC(=O)NCC2CCCO2)nc2sc(CC)cc2c1=O (stereo unspecified)	-1%	-6	u	x	x	x
COCCN=C1Sc2nc3c(C)cccc3cc2CN1Cc1ccco1	-3%	3	-15%	8.3µM*	-5%	0%
CC(=O)Nc1ccc(N2C(=O)c3cccc4c(O)ccc(c34)C2=O)cc1	1%	u	3%	-1%[0.00184 µM]	22%	u
O=C1NCCCc2c1oc1ccc(O)cc21	-4%	-63*	11%	u	-1%	9%
O=C(COc1ccc(S(=O)(=O)N2CCOCC2)cc1)Nc1ccc(Br)cc1	-1%	-26	10µM*	x	x	x
O=C(NCCc1csc(-c2ccccc2)n1)c1c(F)cccc1Cl	-12%	-70*	u	2%	27%	1%
Cc1ccc(Sc2ncccc2C(=O)O)cc1C	-3%	-67*	21%	-2%	59%	5%
C=CCN1CCN(C(c2ccc(Cl)cc2)c2nnnn2CCc2ccc(OC)c(OC)c2)CC1 (stereo unspecified)	3%	-101*	12%	u	-4%	-6%
O=C(O)CC(Sc1n[nH]c(=S)s1)C(=O)O (stereo unspecified)	1%	31	17%	-14%	-8%	-21%
